Laboratory results from PubChem BioAssay (Tox21).
Records with an inconclusive call do not appear. Activity calls are given as the source filed them. Unless noted, calls come from the whole dose curve; as a rule, active = well fitted curve in the direction sought with a large enough effect in the repeat runs; inconclusive = weak or mixed curves; inactive = no such curve, though single readings can be large; an effect the other way counts as inactive or inconclusive.

Legend:
[1] = qHTS assay to identify small molecule HDAC inhibitors - cell viability counter screen (AID 1259365); note: series mostly up to about 92 µM; nearly all actives have a fitted effect of over 50% in size
How it was run: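 CellTiter-Glo luminescence (30 min, room temperature) reported viability after a 2 h compound exposure at 37 C. Cells: wild-type HCT-116, 1,500 per well, seeded the night before.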

[2] = qHTS assay to identify small molecule agonists of the sonic hedgehog signaling (Shh) pathway - cell viability counter screen (AID 1259366); note: nearly all actives have a fitted effect of over 50% in size
How it was run: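 Cytotoxicity counter screen: CellTiter-Fluor reagent added after 23 h compound exposure, then 1 h at 37C and fluorescence read. Cells were 3T3 Gli1-Luc, seeded 2,000 per well and dosed 4 h post-plating.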

[3] = qHTS assay to identify small molecule antagonists of the sonic hedgehog signaling (Shh) pathway - cell viability counter screen (AID 1259367); note: nearly all actives have a fitted effect of over 55% in size
How it was run: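 Cytotoxicity was assessed in parallel with Shh reporter activity by measuring live-cell protease fluorescence (CellTiter-Fluor) in NIH/3T3 cells stably carrying Gli1-Luc, treated with compound under conditioned medium stimulation for 23 hr plus 1 hr reagent incubation.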

[4] = qHTS assay to identify small molecule agonists of the sonic hedgehog signaling (Shh) pathway (AID 1259368; calls by dose curve;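 note: NIH/3T3-derived 3T3Gli1-Luc cells carrying a stable Gli1-driven firefly luciferase reporter; series mostly up to about 92 µM; nearly all actives have a fitted effect of over 15% in size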)
How it was run: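 Hedgehog pathway agonism scored by increased firefly luciferase luminescence in 3T3Gli1-Luc cells treated 24 hr at 37 C; detection used a 30 min room-temperature reagent incubation.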

[5] = qHTS assay to identify small molecule antagonists of the sonic hedgehog signaling (Shh) pathway (AID 1259369; calls by dose curve; note: nearly all actives have a fitted effect of over 45% in size)
How it was run: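 NIH/3T3 stable Gli1-Luc clone, 2,000 cells/well, 4hr settle; cpd + conditioned medium 24hr; Luc reagent 30min RT; luminescence.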

[6] = target: Estrogen receptor beta (Homo sapiens) (UniProt Q92731); assay: qHTS assay to identify small molecule agonists of the estrogen receptor beta (ER-beta) signaling pathway (AID 1259377; active = well fitted activation curve with a large enough effect in the signal ratio in the repeat runs, not every such curve was filed as active; the % refers to the signal ratio)
Sequence of Estrogen receptor beta (Homo sapiens) (Q92731 whole entry, looked up): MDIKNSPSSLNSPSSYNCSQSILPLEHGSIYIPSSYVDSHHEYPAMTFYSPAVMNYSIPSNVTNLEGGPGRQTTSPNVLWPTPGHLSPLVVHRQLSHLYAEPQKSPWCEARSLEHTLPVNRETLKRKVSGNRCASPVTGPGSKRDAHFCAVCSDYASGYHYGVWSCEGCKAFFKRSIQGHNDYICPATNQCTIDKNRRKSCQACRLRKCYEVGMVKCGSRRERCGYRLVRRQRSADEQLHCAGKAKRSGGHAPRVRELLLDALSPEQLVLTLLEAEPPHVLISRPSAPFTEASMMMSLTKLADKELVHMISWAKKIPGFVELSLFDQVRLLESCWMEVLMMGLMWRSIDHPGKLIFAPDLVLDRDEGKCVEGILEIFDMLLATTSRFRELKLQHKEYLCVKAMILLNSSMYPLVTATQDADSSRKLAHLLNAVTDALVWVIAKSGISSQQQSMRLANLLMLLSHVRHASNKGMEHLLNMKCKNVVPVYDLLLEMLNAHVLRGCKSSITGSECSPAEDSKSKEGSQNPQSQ
How it was run: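 Ratiometric beta-lactamase FRET read-out came after 2 h substrate loading at room temperature. It followed 16 h compound treatment at 37C of GripTite HEK293T cells carrying a UAS-bla reporter, plated in 2% charcoal-stripped FBS medium.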

[7] = target: Estrogen receptor beta (Homo sapiens) (UniProt Q92731); assay: qHTS assay to identify small molecule antagonists of the estrogen receptor beta (ER-beta) signaling pathway (AID 1259378; active = well fitted inhibition curve with a large enough effect in the signal ratio in the repeat runs, not every such curve was filed as active; the % refers to the signal ratio)
How it was run: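 ER-beta-UAS-bla HEK293T (GripTite) cells in 2% charcoal-stripped FBS medium were preincubated 6 hr at 37C, dosed with compound, then stimulated with 1 nM E2 (final) for 16 hr; beta-lactamase reporter read by B/G FRET fluorescence after 2 hr substrate loading.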

[8] = qHTS assay to identify small molecule agonists of the androgen receptor (AR) signaling pathway in the presence of an antagonist - cell viability counter screen (AID 1259379);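 note: MDA-kb2 human breast cancer cells carrying an MMTV luciferase reporter; series mostly up to about 92 µM; nearly all actives have a fitted effect of over 25% in size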
How it was run: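 MDA-kb2 viability measured by CellTiter-Fluor fluorescence in the same wells as the luciferase signal; nilutamide 3.0uM final; 15-point compound titration; 16 hr at 37C.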

[9] = qHTS assay to identify small molecule agonists of the estrogen receptor beta (ER-beta) signaling pathway - cell viability counter screen (AID 1259380); note: nearly all actives have a fitted effect of over 30% in size
How it was run: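 Measured: luminescence from CellTiter-Glo after 30 min at room temperature, added to wells already read for the LiveBLAzer FRET reporter (2 hr substrate); ER-beta-UAS-bla HEK293T cells had 16 hr compound treatment at 37C, 5% CO2.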

[10] = target: Androgen receptor (Homo sapiens) (UniProt P10275); assay: qHTS assay to identify small molecule agonists of the androgen receptor (AR) signaling pathway in the presence of an antagonist (AID 1259381; calls by dose curve; note: nearly all actives have a fitted effect of over 15% in size)
Sequence of Androgen receptor (Homo sapiens) (P10275 whole entry, looked up): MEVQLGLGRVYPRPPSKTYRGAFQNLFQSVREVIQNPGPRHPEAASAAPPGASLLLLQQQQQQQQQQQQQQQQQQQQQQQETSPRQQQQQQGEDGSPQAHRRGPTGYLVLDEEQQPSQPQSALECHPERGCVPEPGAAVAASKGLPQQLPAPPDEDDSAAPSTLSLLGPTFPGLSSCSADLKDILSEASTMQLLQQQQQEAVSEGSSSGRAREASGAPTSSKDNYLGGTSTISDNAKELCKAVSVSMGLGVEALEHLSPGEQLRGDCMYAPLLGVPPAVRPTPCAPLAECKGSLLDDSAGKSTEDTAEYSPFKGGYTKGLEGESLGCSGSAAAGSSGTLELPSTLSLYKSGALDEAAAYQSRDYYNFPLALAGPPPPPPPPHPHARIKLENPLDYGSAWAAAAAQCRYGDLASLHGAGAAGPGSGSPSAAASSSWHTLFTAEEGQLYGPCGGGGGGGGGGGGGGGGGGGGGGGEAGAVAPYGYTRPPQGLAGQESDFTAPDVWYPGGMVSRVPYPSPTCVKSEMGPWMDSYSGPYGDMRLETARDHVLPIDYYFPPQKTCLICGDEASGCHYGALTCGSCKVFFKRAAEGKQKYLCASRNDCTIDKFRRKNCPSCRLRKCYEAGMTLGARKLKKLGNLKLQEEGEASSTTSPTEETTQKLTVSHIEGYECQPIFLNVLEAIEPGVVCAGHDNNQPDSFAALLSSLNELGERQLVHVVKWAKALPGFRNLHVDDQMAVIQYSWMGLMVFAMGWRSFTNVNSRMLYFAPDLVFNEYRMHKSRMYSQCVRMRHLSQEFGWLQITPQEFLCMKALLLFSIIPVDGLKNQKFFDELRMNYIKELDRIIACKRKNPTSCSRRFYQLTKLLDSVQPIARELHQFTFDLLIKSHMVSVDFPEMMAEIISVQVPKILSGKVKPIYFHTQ
How it was run: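 Luminescent ONE-Glo read, 30min at room temperature, follows 16hr compound exposure (15 concentrations) of MDA-kb2 cells at 37C, 0% CO2, with nilutamide added at 3.0uM final.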
% is set by controls: 0 for no effect and ±100 for the full control effect.

CC(=O)c1c(C)cc(C(C)(C)C)cc1C
inactive: outcome [1] | outcome [2] | outcome [3] | outcome [4] | Potency [5] | Potency [6] | outcome [7] | outcome [8] | Potency [9]

CCOCCOCCOC(C)=O
inactive: outcome [1] | outcome [2] | outcome [3] | outcome [4] | Potency [5] | Potency [6] | outcome [8] | Potency [9]

CCC(C)(C)C
inactive: outcome [1] | outcome [2] | outcome [3] | outcome [4] | Potency [5] | Potency [6] | outcome [7] | Potency [9]

CCN1CCN(C(=O)N[C@@H](C(=O)N[C@@H]2C(=O)N3C(C(=O)O)=C(CSc4nnnn4C)CS[C@H]23)c2ccc(O)cc2)C(=O)C1=O
inactive: outcome [1] | outcome [2] | outcome [3] | outcome [4] | Potency [5] | Potency [6] | outcome [7] | outcome [8] | Potency [9]

CC(C)(C)NCC(O)COc1cccc2c1CCC(=O)N2 (stereo not given)
inactive: outcome [1] | outcome [2] | outcome [3] | outcome [4] | Potency [5] | Potency [6] | outcome [7] | outcome [8] | Potency [9] | outcome [10]

CCCC(=O)C(CC)Sc1ccoc1C (stereo not given)
inactive: outcome [1] | outcome [2] | outcome [3] | outcome [4] | Potency [5] | Potency [6] | outcome [7] | outcome [8] | Potency [9] | outcome [10]

CC(C)(C)C(=O)CC(=O)C(C)(C)C
inactive: outcome [1] | outcome [2] | outcome [3] | outcome [4] | Potency [5] | Potency [6] | outcome [7] | outcome [8] | Potency [9]

O=C1c2ccccc2C(=O)N1CO
inactive: outcome [1] | outcome [2] | outcome [3] | outcome [4] | Potency [5] | Potency [6] | outcome [7] | outcome [8] | Potency [9] | outcome [10]

CN(C)CCc1c[nH]c2ccc(CS(=O)(=O)N3CCCC3)cc12
inactive: outcome [1] | outcome [2] | outcome [3] | outcome [4] | Potency [5] | Potency [6] | outcome [7] | outcome [8] | Potency [9]

O=C1CC2(CCCC2)CC(=O)N1CCNCC1COc2ccccc2O1 (stereo not given)
inactive: outcome [1] | outcome [2] | outcome [3] | outcome [4] | Potency [5] | Potency [6] | outcome [7] | outcome [8] | Potency [9]

O=CN1CCCCC1
inactive: outcome [1] | outcome [2] | outcome [3] | outcome [4] | Potency [5] | Potency [6] | outcome [7] | outcome [8] | Potency [9]

CCCCCC(CC)OC(=O)CCCOc1ccc(Cl)cc1Cl (stereo not given)
inactive: outcome [1] | outcome [2] | outcome [3] | outcome [4] | Potency [5] | Potency [6] | outcome [7] | outcome [8] | Potency [9]

CN(C)c1cc(NC(=O)CNC(C)(C)C)c(O)c2c1C[C@H]1C[C@H]3[C@H](N(C)C)C(=O)C(C(N)=O)=C(O)[C@@]3(O)C(=O)C1=C2O
inactive: outcome [1] | outcome [2] | outcome [3] | outcome [4] | Potency [5] | Potency [6] | outcome [7] | outcome [8] | Potency [9] | outcome [10]

CC(C)CC(O)Cc1ccccc1 (stereo not given)
inactive: outcome [1] | outcome [2] | outcome [3] | outcome [4] | Potency [5] | Potency [6] | outcome [7] | outcome [8] | Potency [9] | outcome [10]

Cc1ccc2cccnc2c1
inactive: outcome [1] | outcome [2] | outcome [3] | outcome [4] | Potency [5] | Potency [6] | outcome [7] | outcome [8] | Potency [9] | outcome [10]

CCCCCCCCCCCCCCCCN(C)C
inactive: activity change, negative = cytotoxicity [1] 1.52% [at 8.39 µM] | viability change, negative = cytotoxic [2] 4.7% [at 8.39 µM] | viability change, negative = cytotoxic [3] 2.16% [at 8.39 µM] | activity change [4] -0.702% [at 8.39 µM] | activity change, negative = inhibition [5] -28.7% [at 8.39 µM] | activation [6] -2.39% [at 8.39 µM] | activity, negative = inhibition [7] 3.25% [at 8.39 µM] | activity change, negative = cytotoxicity [8] 0.395% [at 8.39 µM] | activity change, negative = cytotoxicity [9] 3.62% [at 8.39 µM] | activation [10] -0.033% [at 8.39 µM]

O=c1[nH]c(=O)c2cn[nH]c2[nH]1
inactive: outcome [1] | outcome [2] | outcome [3] | outcome [4] | Potency [5] | Potency [6] | outcome [7] | outcome [8] | Potency [9]

CCCCN=C(N)N=C(N)N
inactive: outcome [1] | outcome [2] | outcome [3] | outcome [4] | Potency [5] | Potency [6] | outcome [7] | outcome [8] | Potency [9]

CC(=O)c1ccc(O)c(C(N)=O)c1
inactive: outcome [1] | outcome [2] | outcome [3] | outcome [4] | Potency [5] | Potency [6] | outcome [7] | outcome [8] | Potency [9] | outcome [10]

C/C=C(\C)C(=O)OC/C=C(\C)CCC=C(C)C
inactive: outcome [1] | outcome [2] | outcome [3] | outcome [4] | Potency [5] | Potency [6] | outcome [7] | outcome [8] | Potency [9]

C=C(C)C(=O)OCCCC
inactive: outcome [1] | outcome [2] | outcome [3] | outcome [4] | Potency [5] | Potency [6] | outcome [7] | outcome [8] | Potency [9] | outcome [10]

Cc1ccc(O)c([N+](=O)[O-])c1
inactive: outcome [1] | outcome [2] | outcome [3] | outcome [4] | Potency [5] | Potency [6] | outcome [8]

CC(=O)OCC(=O)[C@@]1(O)CC[C@H]2[C@@H]3CCC4=CC(=O)C=C[C@]4(C)[C@H]3[C@@H](O)C[C@@]21C
inactive: outcome [1] | outcome [2] | outcome [3] | outcome [4] | Potency [5] | Potency [6] | outcome [8] | Potency [9]

Cc1cc(C)c(N)c(Cl)c1
inactive: outcome [1] | outcome [2] | outcome [3] | outcome [4] | Potency [5] | Potency [6] | outcome [7] | outcome [8] | Potency [9]
